This assay has as its system Plasmodium falciparum. Kind of assay: GSK_TCMDC: Inhibition of Plasmodium falciparum 3D7 in whole red blood cells, using parasite LDH activity as an index of growth. Test compounds present at 2uM. In kind it is functional.
The Inhibition is the percentage by which the read-out fell short of the control. Read a low Inhibition as little suppression. Turning to `O=C(NCCc1cccc(Cl)c1Cl)c1cnc(N2CCN(c3ccncc3)CC2)c(Cl)c1.O=C(O)C(F)(F)F`, the Inhibition is recorded as 100%. As for `CCCCNc1cc(C)nc(NCc2ccccc2)n1`, the Inhibition is 97%. In the case of `O=C(Cc1cccc(O)c1)Nc1ccc(-c2cccc(-c3nc4cc(C(F)(F)F)ccc4[nH]3)c2)cc1` it was 86%; in that of `CCOC(=O)c1ccc(NC(=O)N[C@@H](Cc2ccccc2)C(=O)NC2CCN(Cc3ccc(OCCCN(C)C)cc3)C2)cc1` (stereo not given in full), 91%; in that of `Cc1nc(-c2ccc(-c3ccc(C(=O)Nc4ccc(-n5ccnc5)c(N5CCN(C)CC5)c4)cc3)c(C)c2)no1`, 100%. In the case of `O=C1OC(c2ccccc2)(c2ccccc2)CN1C1CCN(Cc2ccc(O)c(Cl)c2)C1` (stereo not given) it was 100%; in that of `CC1CN(c2cnn(Cc3ccc(NC(=O)Nc4ccc(F)cc4[N+](=O)[O-])cc3)c(=O)c2Cl)CC(C)N1.O=C(O)C(F)(F)F` (stereo not given), 89%; in that of `Cc1nc(-c2cccc(Nc3nccc(NCC(O)c4ccccc4C(F)(F)F)n3)c2)cs1` (stereo not given), 97%. `N#CC(c1ccc(Cl)cc1)c1ccc2c(C(F)(F)F)cc(C(F)(F)F)nc2n1` (stereo not given) came in with an Inhibition of 97%. In the case of `Cc1nnsc1C(=O)Nc1ccc(-c2cccc(-c3nc4cc(C(F)(F)F)ccc4[nH]3)c2)cc1` it was 97%; in that of `CCOc1cc(C(=O)NCCN(CC)c2cccc(C)c2)ccc1-c1nc2cc(Cl)ccc2[nH]1`, 100%; in that of `CCOc1cc(C(=O)Nc2cccnc2)cc(Br)c1OCCC(C)C`, 88%. In the case of `Cc1ccc(O)cc1Nc1ccnc2cc(-c3csc(CNCCN4CCOCC4)n3)ccc12` it was 100%. Turning to `CN1CCCC(CN2CCN(Cc3cccc(-c4ccc(-c5nc6ccccc6[nH]5)cc4)c3)CC2)C1.O=C(O)C(F)(F)F` (stereo not given), the Inhibition is given as 100%. Molecule `COc1cc(C(=O)NC2CC(C)(C)NC(C)(C)C2)ccc1-c1cc2cc(Cl)c(Cl)cc2[nH]1.O=C(O)C(F)(F)F` came in with an Inhibition of 99%. In the case of `O=C(Nc1ccc2c(c1)CCC2)c1nc(N2CCN(c3ccncc3)CC2)ccc1Cl.O=C(O)C(F)(F)F` it was 100%; in that of `COc1ccc(Br)cc1C1Nc2ccc3ccccc3c2C2=C1C(=O)CC(c1ccccc1)C2` (stereo not given), 100%. In the case of `Cn1ccnc1CNC(=O)c1ccc(-c2ccc(-c3nc4cc(C(F)(F)F)ccc4[nH]3)s2)cc1` it was 100%; in that of `Cc1cccc(C)c1/N=C1\NC(=S)N(c2cccc(Cl)c2)C12CCC(C(C)(C)C)CC2` (stereo not given), 87%.

`CS(=O)(=O)Nc1ccc2[nH]cc(C3CCN(CC(O)C4CCN(C(=O)/C=C/c5ccc(Cl)c(Cl)c5)CC4)CC3)c2c1.O=C(O)C(F)(F)F` (stereo not given): the Inhibition is 100%. In the case of `O=C(/C=C/c1cccc(OC(F)(F)F)c1)NCCCCCN1CCC(c2c[nH]c3ccccc23)CC1` it was 93%.

Regarding `OC(CNCc1ccccc1)c1cc(OCc2ccccc2)cc(OCc2ccccc2)c1` (stereo not given), the Inhibition is 98%. Turning to `Cn1nc(C(F)(F)F)c(-c2ccc(F)cc2)c1NC(=O)Nc1ccc(F)cc1F`, the Inhibition came to 100%. In the case of `O=C(Nc1ccc(Cn2ncc(N3CCCNCC3)c(Cl)c2=O)cc1)Nc1cccc(C(F)(F)F)c1.O=C(O)C(F)(F)F` it was 100%. The molecule `CN1CCN(CC(=O)Nc2cccc(-c3cccc(-c4nc5cc(C(F)(F)F)ccc5[nH]4)c3)c2)CC1` showed an Inhibition of 100%. In the case of `CN1CCC(COc2ccc(CN3CCC(NC(=O)c4cccc(Cl)c4)CC3)cc2)CC1.O=C(O)C(F)(F)F` it was 94%. In the case of `CCCCCCc1cc(Oc2c(I)cc(C[C@H](N)C(=O)O)cc2I)ccc1O` it was 97%.

For `COc1ccc(OCC(=O)Nc2cc(-c3nc4ccccc4[nH]3)ccc2Cl)cc1`, the Inhibition worked out at 94%. In the case of `CC[C@H](C)CNC(=O)c1cncc(-c2ccc(CNC3Cc4ccccc4C3)cc2)c1.O=C(O)C(F)(F)F` it was 100%; in that of `Cc1cc(N2CCCC2)nc(Nc2ccc(NC(=O)CC(C)C)cc2)n1`, 95%. In the case of `O=C(O)C(F)(F)F.O=S(=O)(NC1CCN(c2ccnc3ccccc23)C1)c1ccc(OC(F)(F)F)cc1` (stereo not given) it was 88%. On to `O=C1NC(=O)C(c2cccc(NC(=O)c3ccncc3)c2)=C1c1ccccc1`, for which the Inhibition is listed as 100%. In the case of `Cc1nc2ccccc2n1C1CC2CCC(C1)N2CCCC1(c2ccccc2)CCN(C(=O)OCc2ccccc2)CC1.O=CO` (stereo not given) it was 90%.

For `Cc1cc(-c2cccc(CNCc3ccccc3)c2)ccc1S(=O)(=O)NCCN1CCCC1.O=C(O)C(F)(F)F`, the Inhibition was determined as 98%.

`O=C(Nc1ccc2c(c1)CCN2C1CCN(Cc2ccc(F)cc2Cl)C1)c1ccco1` (stereo not given) displayed an Inhibition of 97%.

`O=C(CCN1CCCCC1)Nc1ccc(Nc2nccc(NCC(O)c3ccccc3)n2)cc1` (stereo not given) showed an Inhibition of 100%. Turning to `C[C@@H](Oc1cc(-n2cnc3ccc(OCC4CCN(S(C)(=O)=O)CC4)cc32)sc1C(N)=O)c1ccccc1C(F)(F)F`, the Inhibition is listed as 84%. For the molecule `COc1nc2c(N3CCN(CCNCc4ccc5c(n4)NC(=O)CS5)CC3)ccnc2cc1F`, the Inhibition stood at 100%.

In the case of `CC(C)C[C@H]1c2[nH]c3ccc(Cl)cc3c2CCN1C(=O)CCc1ccccc1`, the Inhibition is listed as 95%. In the case of `Cl.c1ccc2c(Nc3ccc(OCCOCCOc4ccc(Nc5c6ccccc6nc6ccccc56)cc4)cc3)c3ccccc3nc2c1` it was 100%.

Values taken from ChEMBL document CHEMBL1157539, “Thousands of chemical starting points for antimalarial lead identification” (Nature, 2010).
